Laboratory results taken from PubChem BioAssay AID588335 (The Scripps Research Institute Molecular Screening Center, 2011).
The whole screen tested about 360,000 compounds, of which about 4,500 (1.2%) were called active. Only a selection was taken, and actives are over-represented in it overall. Unmarked numbers belong to inactive results. Cut-off read from the data, not from the text of the source: active = inhibition above about 30%; inactive = the rest.

Test: inhibition of GDH and TPI enzymes – biochemical, absorbance, full deck, artefact control for M. tuberculosis FBA inhibitor project, primary screen (AID 588335);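 note: 0% = DMSO wells and 100% = wells lacking the enzyme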
Conditions: GDH-TPI coupled enzyme counterscreen, NADH absorbance; at 4.8 µM; hits give high values
Work on `Fc1cc(Br)ccc1NC(=S)Nc1cccnc1` yielded an inhibition of -0.63%. `CCOC(=O)c1c(NC(=S)NC(=O)/C=C/c2cccs2)sc(C)c1C` showed an inhibition of -3.37%. For `O=C(O)CCn1cc(C=C2C(=O)NC(=S)NC2=O)c(-c2cccc(Br)c2)n1`, the inhibition was -11.4%. `Cc1cc(C)c2nc3nc(C)cc(C)c3c(N)c2c1` gave an inhibition of 4.65%. In the case of `COc1ccc(/C=C/C(=O)NC(=S)N2CCCC(C(N)=O)C2)cc1` (stereo not given), the inhibition is reported as 48.8% (active). `CC1=C(C(=O)Nc2cc(C)ccn2)C(c2cnn(C)c2)C2=C(CC(c3ccccc3)CC2=O)N1` (stereo not given) gave an inhibition of 16.7%. `CC(C)Cn1cc(-c2cncc3nccn23)cn1` showed an inhibition of 4%. In the case of `COc1cccc(-c2nc3ccc(N4CCN(C)CC4)cc3[nH]2)c1`, the inhibition is reported as 31.7% (active). For `CN(C)/C=C1\C=C(c2ccccc2)OC1=O`, the inhibition was 17.7%. With `Cc1ccc(NC(=O)c2cnc(SCC(=O)NCC3CCCO3)n(C)c2=O)cc1` (stereo not given) the inhibition was 33.3% (active). In the case of `Cc1nc(Cl)cc(N/N=C/c2ccccc2)n1`, the inhibition is reported as 39.2% (active). `COC(=O)C(C)N=Cc1ccccc1` (stereo not given) gave an inhibition of -1.89%. With `COc1ccc(C(N)c2csc(NC(=O)Nc3cccc(C(F)(F)F)c3)n2)cc1` (stereo not given) the inhibition was -1.33%. For `Cc1cc(/C=N/Nc2ccc([N+](=O)[O-])cn2)c(C)n1-c1cccc(C(=O)O)c1`, the inhibition was 38% (active). `CC(=O)N[C@@H](C)C(=O)N1CCC(n2nccc2NC(=O)CCCc2ccccc2)CC1` showed an inhibition of 8.3%. `O=C1/C(=C/c2ccc3c(c2)OCO3)Oc2cc(OCC(=O)N3CC(O)C[C@H]3C(=O)O)ccc21` (stereo not given in full) showed an inhibition of 28.4%. `CC(=NNC(=O)c1ccncc1)c1ccc(Cl)c(Cl)c1` showed an inhibition of 0.88%. `CC(=O)Nc1cccc(C(=O)OCN2C(=O)c3ccccc3C2=O)c1` gave an inhibition of -2.41%. `COCCN1C(=O)C(=O)/C(=C(/O)c2ccc(S(=O)(=O)N3CCOCC3)cc2)C1c1ccc(O)c(OC)c1` (stereo not given) showed an inhibition of 5.9%. For `C/C(=N\NC(=S)Nc1ccc(C)cc1)c1cc2ccccc2o1`, the inhibition was 77.5% (active). Work on `Cc1ccc(NN=Nc2nc3c([nH]2)c(=O)n(C)c(=O)n3C)cc1` yielded an inhibition of 2.21%. In the case of `Cc1ccccc1CCNC(=O)C1CCC(=O)N(Cc2ccc(Cl)cc2)C1` (stereo not given), the inhibition is reported as -2.1%. In the case of `O=C(NN=Cc1ccc(N2CCOCC2)cc1)c1cc2ccccc2cc1O`, the inhibition is reported as 50.6% (active). Compound `CCOc1ccccc1-c1cc(C(=O)N/N=C(\C)c2cccnc2)c2ccccc2n1` has an inhibition of 19.2%. With `Cc1nnc(Sc2nc3c(c(=O)[nH]c(=O)n3C)n2Cc2ccccc2)s1` the inhibition was 3.35%. For `O=C(O)c1ccc(COCC(F)(F)F)cc1`, the inhibition was 6.06%. Compound `Nc1cc(C(=O)N2CCN(c3ccccc3Cl)CC2)ccc1N1CC2CC(C1)c1cccc(=O)n1C2` (stereo not given) has an inhibition of 8.04%. With `CCN(CC)c1ccc(C(=O)OCC(=O)c2ccco2)cc1` the inhibition was 31.4% (active). Work on `CCCCN(CCCC)CCCNC(=O)CN1C(=O)COc2ccc(S(=O)(=O)N3CCC(C)CC3)cc21` yielded an inhibition of 5.17%. In the case of `Cn1c(=NC(=O)c2ccco2)sc2cccc(F)c21`, the inhibition is reported as 51% (active). For `COc1cccc(/C=C/c2ccc3ccccc3n2)c1OC(C)=O`, the inhibition was 22.8%. For `O=c1[nH]c(/C=C\c2cccc(C(F)(F)F)c2)nc(O)c1[N+](=O)[O-]`, the inhibition was 16.2%. `COc1cccc(NC(=O)CCc2nnc3ccc(N4CCC(C)CC4)nn23)c1` showed an inhibition of 3.45%. In the case of `O=C(/C=C/c1ccc(Cl)c([N+](=O)[O-])c1)c1ccc(O)cc1`, the inhibition is reported as 40.7% (active). For `CCCCC1S/C(=N/N=C/c2cccs2)NC1=O` (stereo not given), the inhibition was 23.8%. For `COc1ccccc1/C=C/C1=NC(=C\N(C)C)/C(=O)O1`, the inhibition was 32.5% (active). Compound `NC(=O)CCC(NS(=O)(=O)c1ccc(Cl)cc1)C(=O)NCc1ccccc1Cl` (stereo not given) has an inhibition of 5.93%. With `Cc1ccc(/C=N/NC(=O)c2cc3ccccc3cc2O)o1` the inhibition was 34.5% (active). Compound `COc1ccc(O)c(C(=O)c2cnc3onc(C(C)C)c3c2)c1` has an inhibition of 5.83%. `O=C(N/C(=C\c1ccc(O)cc1)C(=O)N1CCCCC1)c1ccccc1` showed an inhibition of 9.79%. For `CC(OC(=O)CNS(=O)(=O)/C=C/c1ccccc1)C(=O)Nc1ccc(S(=O)(=O)N2CCCC2)cc1` (stereo not given), the inhibition was -3.69%. In the case of `COc1ccc(NC2=CC(=S)NC(C)(C)C2)cc1`, the inhibition is reported as 31.3% (active). `O=C(c1cccs1)C1C(c2ccc(Br)cc2)NC(=S)NC1(O)C(F)(F)F` (stereo not given) showed an inhibition of 12.2%. In the case of `COc1ccc(/C=C(\NC(=O)c2ccccc2)C(=O)NCCN2CCOCC2)cc1OC`, the inhibition is reported as 14.8%. `COc1ccc(CN2CCCCC2C)cc1OC` (stereo not given) gave an inhibition of 7.17%. In the case of `CCN(/N=C/c1ccccc1)c1cc(=O)n(C)c(=O)[nH]1`, the inhibition is reported as 36.7% (active). With `OC(c1ccccc1)c1nc(/C=C/c2ccc(C(F)(F)F)cc2)cs1` (stereo not given) the inhibition was 7.08%. `CCc1ccc2c(c1)cc(CN(C(=S)Nc1ccccc1Cl)C1CC1)c1nnnn12` gave an inhibition of 3.4%. Compound `CCc1ccc(-n2c(SCc3cc(=O)n4cc(Br)ccc4n3)nc3[nH]ncc3c2=O)cc1` has an inhibition of 24%. `CC(OC(=O)Cc1ccc(F)cc1)C(=O)N1CCc2ccccc21` (stereo not given) showed an inhibition of 3.45%. `Cn1c(=O)cc(OCC(=O)N2CCN(c3ccccc3F)CC2)c2ccccc21` showed an inhibition of 2.59%. Work on `CCOC(=O)c1ccc(COC(=O)c2cc(=O)[nH]c3ccccc23)o1` yielded an inhibition of 7.46%. In the case of `CCC(CC)C(=O)Nc1cccc(C(=O)N2CCCC2)c1`, the inhibition is reported as 2.12%. `Cc1ccc(S(=O)(=O)N2CCOCC2)cc1C(=O)OC1CCCCC1=O` (stereo not given) showed an inhibition of -12.1%. Compound `CCn1c(Cc2ccc(OC)cc2)nnc1SCC(=O)Nc1ccc(N2CCOCC2)cc1` has an inhibition of -0.78%. With `COc1ccc(/C=N/Nc2nc3ccccc3o2)cc1OC` the inhibition was 44.1% (active). Work on `Cc1c(Cl)c([N+](=O)[O-])nn1Cc1ccc(C(=O)N/N=C\c2cc(Cl)ccc2O)o1` yielded an inhibition of 4.27%. `CN(C(=O)CCn1c(=S)oc2ccccc21)C1CCCCC1` gave an inhibition of 2.6%. In the case of `CC/C(=N\NC(=O)c1ccccc1Cl)c1ccc(Br)s1`, the inhibition is reported as 16.7%. In the case of `c1ccc2[nH]c(-c3nc4ccccc4[nH]3)nc2c1`, the inhibition is reported as 36.1% (active). Compound `C=CCN1C(=O)C(Cc2cccc(Cl)c2)S/C1=N/N=C/c1ccco1` (stereo not given) has an inhibition of 17.9%. With `Cc1ccc(C(=O)N/C(=C\c2cn(C)c3ccccc23)C(=O)N2CCN(C)CC2)cc1` the inhibition was 18.5%. In the case of `CC(C)(C)NC(=O)CSc1nnc(NC(=O)CCc2ccccc2)s1`, the inhibition is reported as 4.27%. `Cc1ccc(NC(=O)/C(=C\c2ccccc2)NC(=O)c2ccco2)cc1` gave an inhibition of 21.3%. With `Cn1c(NC(=O)c2ccccc2)nc2ccccc21` the inhibition was 41.4% (active). Work on `CC(/C=N/NC(=O)c1cc(-c2ccc3ccccc3c2)n[nH]1)=C\c1ccco1` yielded an inhibition of 17%. With `Cc1cc(=O)oc2c3c(cc(OCC(=O)N[C@H](C(=O)O)c4ccccc4)c12)OC(C)(C)CC3` the inhibition was 31.4% (active). For `COc1ccc(-c2cc3ccc(OCc4nn[nH]n4)cc3oc2=O)cc1`, the inhibition was 34.6% (active). `COc1ccc(S(=O)(=O)N2CCCC2CNC(=O)C(=O)NC2CC2)cc1` (stereo not given) gave an inhibition of -18%. With `Cc1ccc2cc(/C=N/NC(=O)[C@@H]3CCCN3)c(Cl)nc2c1` the inhibition was 33.2% (active). With `CCCCc1cc(=O)oc2cc(C)cc(OCc3nn[nH]n3)c12` the inhibition was 22%. Work on `Cc1nc(-c2ccc(Cl)cc2)sc1C(=O)CBr` yielded an inhibition of 22.6%. Compound `O=C(NCc1cccnc1)c1cc(C2CCCN(C(=O)CCCc3ccccc3)C2)on1` (stereo not given) has an inhibition of -5.31%. Compound `COC(=O)Cc1cnc(NC(=O)CSc2nc(C(C)C)cc(=O)[nH]2)s1` has an inhibition of -1.15%. `Cc1cc(C=O)c(C)n1-c1ccc(NC2CCCCC2)c([N+](=O)[O-])c1` showed an inhibition of 0.62%. `Cc1ccc(CNC(=O)CC(NC(=O)c2ccccc2)c2ccccc2)cc1` (stereo not given) gave an inhibition of -12.7%. `COc1ccc(NC(=O)CCCOc2ccc(C(C)=O)cc2)cc1S(=O)(=O)N1CCCCC1` showed an inhibition of 7.56%. `O=C1N=C(N2CCOCC2)CS1` gave an inhibition of -6.56%. With `COc1ccc(-c2cc(=O)c3c(O)cc(O[C@@H]4O[C@H](CO[C@@H]5O[C@@H](C)[C@H](O)[C@@H](O)[C@H]5O)[C@@H](O)[C@H](O)[C@H]4O)cc3o2)cc1O` the inhibition was 37.8% (active). Work on `COc1ccc(CNC(=O)C(NS(=O)(=O)c2cccc3nsnc23)C(C)C)cc1` (stereo not given) yielded an inhibition of 1.17%. Work on `Cc1ccc(OCCCC(=O)Nc2ccc(N3CCOCC3)cc2)cc1` yielded an inhibition of -5.32%. For `O=C(NC1CC1)C1=C[C@H](c2coc3ccccc3c2=O)C[C@H](OCCCCO)O1`, the inhibition was 1.68%. In the case of `N#C/C(C(=S)Nc1ccccc1)=C1/NN=C(N2CCOCC2)N1c1ccccc1`, the inhibition is reported as 6.29%. `Cc1ccc(N=C2NC(=O)c3cccc([N+](=O)[O-])c32)cc1` showed an inhibition of 13.5%. For `CN(C)c1ccc(/C=N/NC(=O)C(O)c2ccc(Br)cc2)cc1` (stereo not given), the inhibition was 30.4%. Compound `O=C(NCc1ccncc1)C(=O)NCC1OCCN1S(=O)(=O)c1ccc(Br)cc1` (stereo not given) has an inhibition of 3.11%. With `COc1ccc(-c2cc(C(=O)NC(Cc3c[nH]c4ccccc34)C(=O)O)c(C)o2)cc1OC` (stereo not given) the inhibition was 1.44%. `Cc1ccc(S(=O)(=O)NCc2cn3ccsc3n2)c(C)c1` gave an inhibition of 7.83%. For `CCCc1ccc(OCc2ccc(C(=O)N/N=C/c3cccc([N+](=O)[O-])c3)o2)c(OC)c1`, the inhibition was 3.73%. With `NC(=S)c1ccc(C(N)=S)o1` the inhibition was 33.3% (active). In the case of `O=c1[nH]c2c(c(=O)n1-c1ccccc1)CCO2`, the inhibition is reported as 6.88%. Work on `CNC(=O)c1csc(Cc2c(Cl)sc3ccc(Cl)cc23)n1` yielded an inhibition of -5.66%. Compound `O=C(O)c1ccc2c(=O)n3c(nc2c1)/C(=C/c1ccc(Cl)c([N+](=O)[O-])c1)CC3` has an inhibition of -3.69%. `Cc1cc(=O)oc2c3c(cc(OCC(=O)NCc4ccccn4)c12)OC(C)(C)CC3` showed an inhibition of 18.6%. `CCOC(=O)c1sc(-c2cccc([N+](=O)[O-])c2)cc1N` gave an inhibition of 5.1%.
